# Measured potencies and affinities stand elsewhere. Results filed as inconclusive are left out. Calls of active or inactive are those of the source.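 Rule for the calls: active = a valid curve of falling signal whose half-effect concentration is at most ten times the top tested dose; inconclusive = flat curve at 30 to 70% inhibition, or poor fit; inactive = signal rise, flat within 30%, or potency beyond limit.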
# Biological target: Scavenger receptor class B member 1 (Mus musculus) (UniProt Q61009)
# Sequence (Q61009 whole entry, looked up): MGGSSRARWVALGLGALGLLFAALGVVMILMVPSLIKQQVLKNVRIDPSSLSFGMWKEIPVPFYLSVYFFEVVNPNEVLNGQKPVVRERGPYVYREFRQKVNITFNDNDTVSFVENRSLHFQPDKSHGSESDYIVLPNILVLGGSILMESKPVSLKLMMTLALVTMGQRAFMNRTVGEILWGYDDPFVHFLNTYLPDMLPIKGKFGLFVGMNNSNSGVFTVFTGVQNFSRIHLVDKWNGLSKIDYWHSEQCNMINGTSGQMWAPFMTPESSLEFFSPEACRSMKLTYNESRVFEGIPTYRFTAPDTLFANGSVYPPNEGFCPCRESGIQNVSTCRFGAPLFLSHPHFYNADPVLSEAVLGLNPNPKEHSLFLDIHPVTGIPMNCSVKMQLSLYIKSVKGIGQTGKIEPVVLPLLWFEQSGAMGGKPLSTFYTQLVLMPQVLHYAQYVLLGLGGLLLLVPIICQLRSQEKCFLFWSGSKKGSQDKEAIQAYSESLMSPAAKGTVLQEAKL
# Experiment: inhibitors of SR-BI mediated HDL lipid uptake, dose response, ldlA[mSR-BI] cells, fluorescence, cherry pick (AID 493194);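 note: CHO cells lacking LDL receptor and overexpressing mouse SR-BI; cellular uptake of fluorescently labeled HDL measured as cell fluorescence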
# Conditions: CHO ldlA[mSR-BI] DiI-HDL uptake fluorescence, 3 h; series mostly up to 35 µM
row,SMILES,outcome
1,CC(C)CN(CC(C)C)C(=O)COn1nnc2ccc(S(=O)(=O)N3CCOCC3)cc21,inactive
2,CCOC(=O)C1CCN(C(=O)Cn2cnc3sc(C)c(S(=O)(=O)N4CCC(C)CC4)c3c2=O)CC1,inactive
3,COc1ccc(OC)c(NC(=O)CCC(=O)N(Cc2ccc(OC)c(OC)c2)c2nccs2)c1,inactive
4,CCNC(=O)c1c(NC(=O)c2cc(-c3cc(C)cc(C)c3O)n[nH]2)sc2c1CCCC2,inactive
5,Cc1ccc(CNC(=O)c2ccc(N3CCC4(CC3)CC(c3cccc(Br)c3)=NO4)c([N+](=O)[O-])c2)cc1,inactive
6,CCc1cc2c(=O)c(-c3ccc4c(c3)OCCO4)coc2cc1OS(C)(=O)=O,inactive
7,CCOC(=O)c1[nH]c2c(c1C)C(=O)CC(c1ccc(F)cc1)C2 (stereo not given),inactive
8,CCn1nc(C)c(CN2CCc3c([nH]c4ccccc34)C2c2ccc(F)c(OC)c2)c1C (stereo not given),inactive
9,CCc1cc(CNC(=O)C2CCC(=O)N(CCc3cccc(F)c3)C2)on1 (stereo not given),inactive
10,O=C1NCCOC(=O)[C@H](Cc2ccc(F)cc2)C/C=C\C[C@@H]1CC(=O)N(CCO)Cc1ccccc1,inactive
11,O=C(Nc1cccc(-c2csc(Nc3ccc(Cl)cc3)n2)c1)c1cccc(C(F)(F)F)c1,inactive
12,COCCNC(=O)c1ccc(CS(=O)(=O)c2cccc(C(F)(F)F)c2)o1,inactive
13,CCSCC1COC(c2cccn2Cc2ccc(C)cc2)=N1 (stereo not given),inactive
14,c1ccc(CCNc2nc(-c3ccncc3)nc3ccccc23)cc1,inactive
15,CCOC(=O)Nc1nc(-c2ccccc2)c(C(=O)c2ccccc2)s1,inactive

# — PubChem BioAssay AID493194 (Broad Institute, 2011)
